The source of these data is PubChem BioAssay AID588405 (Sanford-Burnham Center for Chemical Genomics, 2011).

SMILES strings stand for the structures. Hit rate of the full screen: of about 360,000 compounds, about 6,200 (1.7%) were called active.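 Rule for the calls: active = inhibition of at least 50% at 20 µM; inactive = the rest.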 The full list was thinned out, with actives kept by preference.

The assay is described as follows: Peg3 promoter-driven luciferase inhibitors, primary screen, cell-based, HeLa, luciferase luminescence (AID 588405). To be noted: HeLa PEG-Prom luciferase reporter, overnight, at 20 µM, active compounds read high.
As for `CC(C)(O)C#Cc1ccc(CNC[C@H]2O[C@@H](n3cnc4c(=O)[nH]c(N)nc43)[C@H](O)[C@@H]2O)s1`, the inhibition was 14.8% (inactive).

`CCOC(=O)c1ccn(S(=O)(=O)c2ccc(C)cc2)c1-c1ccccc1`: the inhibition is -0.12% (inactive).

Take `COc1ccccc1-c1nn(Cc2ccccc2)cc1C(=O)N1CCN(c2ncccn2)CC1`: the inhibition was 33.2% (inactive).

With `CCC1CCCCN1CCCNC(=O)c1cc2c(Cl)nc3ccccc3c2s1` (configuration not stated), the inhibition is 100% (active).

As for `CC1(C(=O)Nc2ccccc2Br)CCN1C(=O)CC1CC1` (configuration not stated), the inhibition is 3.67% (inactive).

For `COc1ccc(CN(C)C(=O)Cc2c[nH]c3ccccc23)c(OC)c1OC`, the inhibition was 13.2% (inactive).

For `CCOc1ccc(CCN2C(=O)c3cccnc3C2=O)cc1OCC`, the inhibition is -9.6% (inactive).

For `CC1(C(=O)Nc2ccc3c(c2)OCCO3)CCN1C(=O)Cc1cc(F)ccc1F` (configuration not stated), the inhibition was 2.13% (inactive).

Take `CC(=O)Nc1ccc(-c2ccnc3c2CC(C(=O)NC(C)C)O3)cc1` (configuration not stated): the inhibition is -1.44% (inactive).

On to `CCc1ccc(/C=N/NC(=O)c2ccc(OC3CCCC3)cc2)s1`, for which the inhibition is 14.5% (inactive).

In the case of `CN(C)CCCN(C(=O)c1ccc(S(=O)(=O)N2CCCCCC2)cc1)c1nc2ccc(Br)cc2s1`, the inhibition was 57.8% (active).

Regarding `CCc1nc2c(OCCc3cccc(OC)c3)cccn2c1N(C)C(=O)c1ccc(C)cc1`, the inhibition is 5.31% (inactive).

`COC(=O)[C@H](CCSC)NC(=O)Nc1ccc(OC)cc1`: the inhibition was 10.2% (inactive).

As for `COc1ccc(S(=O)(=O)N2C[C@H]3CON(C)[C@H]3C[C@H]2c2cccc(Br)c2)cc1`, the inhibition is 6.82% (inactive).

In the case of `CC(=O)Nc1cnc(-c2ccc(O)cc2C)cn1`, the inhibition is -46.9% (inactive).

On to `Cc1ccc2nc(-c3ccncc3)cc(C(=O)Nc3ccc(OC(F)F)cc3)c2c1`, for which the inhibition was 27.7% (inactive).

Regarding `O=C(Nc1ccc(F)cc1)C1CCCN(S(=O)(=O)c2ccc(-n3cnnn3)cc2)C1` (configuration not stated), the inhibition is 24.8% (inactive).

As to `Cn1c(=O)c2c(-c3cccc(Br)c3)c(C#N)c(N)nc2n(C)c1=O`, the inhibition was 7.56% (inactive).

For `COc1cc(CNc2ncnc3c2ncn3[C@H]2CN(Cc3cccs3)C[C@@H](CO)O2)cc(OC)c1OC`, the inhibition is 10.1% (inactive).

Regarding `Cc1ccc(-c2nc3ccccc3[nH]2)cc1NC(=O)c1sc2ccccc2c1Cl`, the inhibition was 50.7% (active).

Consider `Cn1c(Nc2ccc(F)cc2)nc2cc(-c3ccsc3)sc2c1=O`, for which the inhibition was -53.6% (inactive).

Regarding `COc1ccccc1OCC(=O)OCn1c(SC)nnc(C)c1=O`, the inhibition was 14.2% (inactive).

For the compound `Cc1ccc(C(NC(=O)C2CCN(CCOc3ccc(Cl)cc3Cl)CC2)c2ccccn2)cc1` (configuration not stated), the inhibition is 106% (active).

With `C[C@@H]1CN([C@@H](C)CO)C(=O)CCCn2cc(nn2)CO[C@H]1CN(C)S(=O)(=O)c1ccc(-n2cccn2)cc1`, the inhibition was -0.13% (inactive).

With `Cc1cccnc1C(NC(=O)C1CCN(Cc2ccc(Cl)c(Cl)c2)CC1)c1ccc(Cl)cc1` (configuration not stated), the inhibition was 2.43% (inactive).

Consider `O=C1CCC/C=C/C[C@@H](CC(=O)N(CCO)Cc2ccccc2)C(=O)NC[C@H](c2ccccc2)O1`, for which the inhibition is -18.6% (inactive).

Turning to `CC(C)(C)OC(=O)C[C@@H]1C/C=C\C[C@@H](CC(=O)N[C@H](CO)Cc2ccccc2)C(=O)NC[C@@H](c2ccccc2)OC1=O`, the inhibition was -6.65% (inactive).

`O=C(/C=C/Sc1ncn[nH]1)c1ccc(Cl)cc1`: the inhibition is 100% (active).

Take `COc1ccc2[nH]c3c(c2c1)CCN1C(=O)C(CC(=O)NCCCN(C)C)C[C@H](C(=O)N2CCOCC2)[C@@]31CCC1CCCC1` (some centres not stated): the inhibition was 1.46% (inactive).

Turning to `COc1ccc(S(=O)(=O)NC(=O)C2(C)CCN2C(=O)COc2ccc(Cl)cc2)cc1` (configuration not stated), the inhibition was 0.32% (inactive).

Regarding `CN(C)S(=O)(=O)c1cccc(C(=O)OCC(=O)N2CCCC2=O)c1`, the inhibition was -2.53% (inactive).

On to `CS(=O)(=O)N(CC(=O)N1CCCC1)Cc1ccccc1`, for which the inhibition was 3.29% (inactive).

For the compound `COc1cccc(CNc2nc3cc(-c4csc5ccccc45)sc3c(=O)n2C)c1`, the inhibition is -0.35% (inactive).

Take `CCOC(=O)C1=CC[C@@H](c2ccccc2)N(S(=O)(=O)c2ccc(C)cc2)[C@H]1c1cccc(OC)c1`: the inhibition is 14.6% (inactive).

Consider `CCn1c(CC(=O)Nc2ccc(C)cc2)nnc1SCC(=O)Nc1nc(C)cs1`, for which the inhibition was -10.4% (inactive).

Take `COc1cccc(NC(=O)CN(C)C(C)C(=O)Nc2ccc(C#N)cc2)c1` (configuration not stated): the inhibition was 20% (inactive).

On to `Cc1ccc(C(=O)N2CC(=O)Nc3ccc(F)cc3C2c2ccc(F)cc2)cc1` (configuration not stated), for which the inhibition was 17.9% (inactive).

Take `O=C(CSc1nc2cccc(F)c2c(=O)n1-c1ccccc1)Nc1ccc2c(c1)CCC2`: the inhibition is 2.19% (inactive).

In the case of `CC1(C(=O)Nc2cccnc2)Cc2c(-c3ccccc3)ccnc2O1` (configuration not stated), the inhibition was 13.4% (inactive).

Take `O=S(=O)(c1ccc2c(c1)OCCO2)N1CCc2ccccc21`: the inhibition is 25.9% (inactive).

Turning to `Cc1cc(C)nc(SC(C)C(=O)N/N=C/c2cccs2)n1` (configuration not stated), the inhibition was 2.36% (inactive).

As to `CCOc1ncccc1C(=O)NNC(=O)c1cccc(S(=O)(=O)Nc2ccccc2OC)c1`, the inhibition is 6.59% (inactive).

Regarding `CCN(CC)CCCNC(=O)c1ccc2c(=O)n(Cc3ccc4c(c3)OCO4)c(=S)[nH]c2c1`, the inhibition was 56.1% (active).

In the case of `Cc1cc(-c2n[nH]c(=S)n2/N=C/C(Br)=C/c2ccccc2)n[nH]1`, the inhibition is 101% (active).

For `COc1ccc(OCC(O)CN(C)C(=O)C(C)Oc2ccccc2)cc1` (configuration not stated), the inhibition is 9.53% (inactive).

As for `CC(C)(C)Cc1c(C2CCCCC2)nc2ccc(Br)cn12`, the inhibition was 16% (inactive).

As for `O=C(c1snnc1-c1ccccc1)N1CCOCC1`, the inhibition was 11.7% (inactive).

Take `CC(Nc1ccc([N+](=O)[O-])cc1[N+](=O)[O-])c1ccccc1` (configuration not stated): the inhibition was 31.3% (inactive).

As for `COc1ccc(CN2CCC(C)(Oc3cccc(F)c3)C2)c2ccccc12` (configuration not stated), the inhibition was -19.4% (inactive).

Consider `COc1cccc(-c2cnc(C(O)c3ccccc3OC)[nH]2)c1` (configuration not stated), for which the inhibition is -9.16% (inactive).

For `CC(=O)Nc1cccc(-c2ccnc3c2CC(C)(C(=O)NCc2ccccc2)O3)c1` (configuration not stated), the inhibition is -22.6% (inactive).

Consider `CC(=O)N(Cc1cc(=O)[nH]c2ccccc12)c1ccc(C)cc1C`, for which the inhibition was 23.2% (inactive).

As for `Cc1ccc(CNC(=O)Nc2nnc([C@H]3C[C@H](O)[C@@H](CO)O3)s2)cc1`, the inhibition was -6.3% (inactive).

With `O=C(O)C1=CCCN(CCON=C(c2ccccc2)c2ccccc2)C1`, the inhibition is -3.93% (inactive).

For `Cc1ccc(C)c(N2CCN(C(=O)CCCCCn3c(=S)[nH]c4ccc(N5CCOCC5)cc4c3=O)CC2)c1`, the inhibition was 92.5% (active).

For the compound `CC1CC(=S)Nc2ccccc2N1Cc1ccccc1` (configuration not stated), the inhibition was 55.4% (active).

For the compound `CCOc1cc2[nH]c(=S)n(Cc3ccc(C(=O)NCCOC)cc3)c(=O)c2cc1OCC`, the inhibition was 9.27% (inactive).

`CCC(C)Sc1nc2c(c(=O)[nH]c(=O)n2C)n1CC(O)COc1cccc2ccccc12` (configuration not stated): the inhibition was 12.2% (inactive).

On to `CCCS(=O)(=O)NC(=O)C1(C)CCCN(C(=O)c2ccnc(Cl)c2)C1` (configuration not stated), for which the inhibition is -1.18% (inactive).

For `Cc1c(C)n(Cc2ccc(Cl)cc2)c2ccc(C(=O)NCCCN3CCOCC3)cc12`, the inhibition was 47.1% (inactive).

For `CCN1CCN(c2nc(Nc3cc(OC)ccc3OC)nc(Nc3cc(OC)ccc3OC)n2)CC1`, the inhibition is 52.3% (active).

Take `CCOC(=O)c1c(-c2ccccc2)oc2cc(Br)c(O)c(C=O)c12`: the inhibition is 69.1% (active).

As to `Clc1ccc2nc(-c3ccccc3)nc(C(Cl)Cl)c2c1`, the inhibition is 107% (active).

With `COc1ccc(CC(=O)Nc2c(C(N)=O)oc3ccccc23)cc1`, the inhibition is 8.96% (inactive).

Take `Cc1ccc(C)c(N2CCN(C(=O)CCCn3c(=O)c4cccn4c4cccnc43)CC2)c1`: the inhibition was 34.6% (inactive).

Turning to `c1cc(-c2ccc3[nH]ccc3c2)n2ccnc2c1`, the inhibition was -57.5% (inactive).

For `CCOC(=O)c1c(NC(=O)CCl)sc(C(=O)N(CC)CC)c1C`, the inhibition is 67.2% (active).

As for `O=C(CSc1nnc(COc2ccc(Cl)cc2)n1Cc1ccco1)N1CCNC1=O`, the inhibition was 6.82% (inactive).

As to `COc1ccccc1NC(=O)Nc1nc(CC(=O)Nc2ccccc2F)cs1`, the inhibition was 4.34% (inactive).

Regarding `CSc1ccccc1NC(=O)COC(=O)CCCOc1ccc(C)cc1`, the inhibition was 8.63% (inactive).

As to `CCCC(=O)N1CCC1(C)C(=O)NS(=O)(=O)c1ccc(Cl)cc1` (configuration not stated), the inhibition is 3.54% (inactive).

As to `O=C(CN1CCCCCC1)NCCN1C(=O)S/C(=C\c2ccccc2Cl)C1=O`, the inhibition is 3.28% (inactive).

Turning to `COc1cc([N+](=O)[O-])ccc1NC(=O)COC(=O)CCOc1ccc(C)cc1`, the inhibition is 51.2% (active).

Turning to `O=C(CC1Oc2ccccc2NC1=O)NCCCN1CCN(Cc2ccccc2)CC1` (configuration not stated), the inhibition was 1.93% (inactive).

`CSc1nc(N)c(C#N)c(-c2ccccc2Cl)c1C#N`: the inhibition is 53.6% (active).

`CCn1cc(CN2CCC(C(=O)Nc3cccc(-c4cccc(Cl)c4)c3)CC2)c(C)n1`: the inhibition is 105% (active).

Take `Cc1ccc2nc(-c3ccco3)c(Cc3cccc(Cl)c3)n2c1`: the inhibition is -203% (inactive).

Take `O=C1c2ccccc2-c2ccccc2NC1O` (configuration not stated): the inhibition is -8.48% (inactive).

For the compound `Cc1ccc2c(C(=O)CN3CCCC3)c(C)[nH]c2c1`, the inhibition was 7.2% (inactive).

With `C#Cc1cc(N2CCN(C(=O)c3ccoc3)CC2)n2nc(-c3cccc(Cl)c3)cc2n1`, the inhibition is 79.3% (active).

On to `O=C(C=CC(=O)Nc1ccc(F)cc1F)Nc1ccc(F)cc1F`, for which the inhibition was 14.9% (inactive).

Regarding `Cc1cccc(NC(=O)c2ccc([N+](=O)[O-])o2)c1`, the inhibition is 65.2% (active).

For `COc1ccc(NC(=O)C2Cc3c(-c4cccc(NC(C)=O)c4)ccnc3O2)cc1OC` (configuration not stated), the inhibition is 24% (inactive).

On to `OCCC1CN(Cc2cccc(OC3CCCC3)c2)CCN1Cc1ccsc1` (configuration not stated), for which the inhibition is 18.8% (inactive).

With `Nc1nc(NC(=O)/C=C/c2ccccc2)nn1-c1ccccc1`, the inhibition is -6.78% (inactive).

As for `Cc1ccc(-c2ccc(=O)n(CC(=O)NCCCN3CCCCC3)n2)cc1`, the inhibition was 5% (inactive).

With `Cc1ccc(/C=C(\C#N)C(=O)Nc2cccc3ncccc23)o1`, the inhibition was -27.1% (inactive).

Broadly, the inhibition is the relative decrease from the control value, in per cent.
